Measured potencies and affinities stand elsewhere. Values without a mark were called inactive.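 How the source made its calls: active means falling luciferase signal whose fitted half-maximal concentration is at most twice the top tested dose; inconclusive means flat inhibition between 30 and 70% or a poor curve fit; inactive means the rest.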
Assay: off-target signal loss in HeLa-CEM21 co-culture – HeLa F-luc CTL cells, cherry-picked, counter-screen for HIV-1 Env fusion inhibitor project, dose response (AID 652040);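 further: 0% = median of neutral control wells and -100% = doxycycline 40 µg/mL wells; more negative values mean stronger loss of luciferase signal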
Settings: HeLa-F-luc CTL cells with CEM21, firefly luciferase counterscreen; series mostly up to 35 µM; activity change, negative = inhibition: at the top concentration

| SMILES | activity change, negative = inhibition |
| --- | --- |
| COC(=O)c1ccc(NC(=O)c2ccc(CN3CCOCC3)cc2)cc1 | -10.9% |
| C=CCN1C(=S)CC(c2ccccc2)=Nc2ccccc21 | 4.26% |
| O=C(COc1ccc(-n2cnnn2)cc1)Nc1ccc(F)c(F)c1 | 7.45% |
| CCC(=O)N(C)C(c1ccccc1Cl)c1nnnn1-c1c(C)cccc1C (stereo not given) | 0.685% |
| c1ccc(CSc2nnc([C@@H]3CCCN3)o2)cc1 | 9.53% |
| O=C(Nc1cccn(Cc2c(Cl)cccc2Cl)c1=O)c1ccc(Cl)cc1 | -3.49% |
| CCOC(=O)CN1CCCc2nc(C)c(C)cc21 | 22.2% |
| Cc1oc(-c2ccc(Cl)cc2)nc1CN1CCCC(C(=O)NCc2cccnc2)C1 (stereo not given) | -6.13% |
| Clc1ccc2c(c1)C1=C(C(c3ccncc3)O2)C(c2ccc(Br)cc2)n2ncnc2N1 (stereo not given) | 53.7% [at 16 µM] |
| O=C(c1ccccc1)N1CCN(c2ncnc3sc4c(c23)CCC4)CC1 | -6.45% |
| Cc1ccc(C2CC(=O)c3cnc(N4CCc5ccccc5C4)nc3C2)cc1 (stereo not given) | 3.02% |
| Cc1nc2ccc(NC(=O)c3cc(S(=O)(=O)N(C)c4ccccc4)ccc3Cl)cc2s1 | 20.9% |
| COc1ccc(-c2nn(C)c(=O)c3ccccc23)cc1NC(=O)Cn1nc(C)c2ccccc2c1=O | -17% |
| Cc1ccc(NC(=O)c2ccc(CN3CCc4ccccc4C3)cc2)cc1 | 60.7% |
| Cc1nc2sc(C(c3ccco3)N3CCC(Cc4ccccc4)CC3)c(O)n2n1 (stereo not given) | 36.4% |
| CCc1nc2ccccc2c(C(=O)OCC(=O)Nc2cccc(S(=O)(=O)N3CCOCC3)c2)c1C | -14.7% |
| COc1ccc(S(=O)(=O)N2CCCCC2)cc1NC(=O)CN(Cc1ccco1)Cc1ccco1 | 1.31% |
| O=C(CN1CCN(Cc2ccc(Cl)cc2)C1=O)NCCCN1CCN(c2ccc(F)cc2)CC1 | -0.935% |
| O=C(NCCCN1CCc2ccccc2C1)Nc1ccc(Cl)cc1 | 22.3% |
| Cc1cccc(N2CCN(C(=O)CCCSc3nc4ccccc4[nH]3)CC2)c1C | 1.12% |

| SMILES | activity change, negative = inhibition |
| --- | --- |
| CCCc1cc(=O)n2[nH]cc(-c3ccc(Cl)cc3)c2n1 | -1.1% |
| CCOc1ccc(NC2c3ccccc3C(=O)N2Cc2ccco2)cc1 (stereo not given) | 57.3% |
| Cc1ccc(OCCN2CCN(c3ncnc4sc(C)c(C)c34)CC2)cc1 | -7.38% |
| CC(=O)c1c(C)[nH]c(C(=O)OCC(=O)Nc2ccc(Cl)c(S(=O)(=O)N(C)C)c2)c1C | 13.9% |
| Nc1nonc1C(=O)NCCNCc1cc(Br)ccc1OCc1ccccc1F | 101% |
| Nc1ccc(S(=O)(=O)c2ccc(N3CCOCC3)c(N)c2)cc1 | 24.3% |
| O=C(NCc1ccccc1)[C@@H]1CCCN1C(=O)[C@@H]1CCCN1C(=O)c1cccc2ccccc12 | 32.2% |
| CCc1cc2c(NCc3ccco3)ncnc2s1 | -14.9% |
| COc1cc(CSc2nnnn2-c2ccc(C)cc2)cc(OC)c1OC | 21.6% |
| COc1ccc(N2CCn3c2nc2c3c(=O)n(CCCc3ccccc3)c(=O)n2C)c(OC)c1 | -6.64% [at 16 µM] |
| COc1ccccc1-c1c(-c2ccc(O)cc2O)n[nH]c1C(F)(F)F | 13% |
| C=CC[n+]1c(-c2ccc(OC)c(OC)c2)csc1NNC(=O)Nc1ccccc1 | 22.1% |
| CCN1C(=O)[C@H]2[C@@H](c3ccc(C(F)(F)F)cc3)N[C@]3(CCCN(Cc4ccccc4)C3=O)[C@H]2C1=O | 40.7% |
| COc1ccc(NC(=O)c2ccc(Cl)c(S(=O)(=O)N3CCc4ccccc4C3)c2)cn1 | 29.5% |
| CCCCOc1ccc(S(=O)(=O)Nc2cccnc2)cc1 | 4.95% |
| CCN(C1CCCCC1)S(=O)(=O)c1ccc(S(=O)(=O)NCc2ccncc2)cc1 | 11.4% |
| C[C@H](CO)N1C[C@H](C)[C@@H](CN(C)C(=O)NC2CCCCC2)Oc2c(cccc2N(C)C)C1=O | 24.7% |
| Cc1cc(C(=O)NC2CCCc3c2cnn3-c2ccc(C(C)(C)C)cc2)nn1C (stereo not given) | -16.9% |
| C=CC[n+]1c(-c2ccc(C)cc2)csc1NNC(=O)Nc1ccccc1 | -1.26% [at 16 µM] |
| N#Cc1c(NCc2ccccc2)ccnc1NCc1cccnc1 | -7.24% |
